Broadly, the AC50 is the concentration at which the activity in the assay is half-maximal.

In PubChem BioAssay (EPA / NIEHS) one finds outcome and AC50 data, which are given here for nine compounds.

Structures are written as SMILES. Values joined by “and” are separate entries in the source; they are usually repeats but may differ in a detail not shown here. Equal values may be shown once. Inconclusive results are not listed. A structure can be active in one record and inactive in another. Active and inactive are the calls of the source. How the source made its calls, unless noted: active means hit-call score of the fitted dose curve at least 0.9, where 1 is the maximum; inconclusive means response in the unintended direction; inactive means score below 0.9.

Experiment [1] in a line: BSK_4H_Eotaxin3: BioMAP Diversity Plus: 4H Assay for Eotaxin 3 Biomarker Activity (AID 2283000; active means hit-call score of the fitted dose curve at least 0.9, where 1 is the maximum; inactive means score below 0.9;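 on outcome: CCL26 protein level quantified by ELISA in parallel with SRB cytotoxicity check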). The note with it: primary human endothelial cells (HUVEC); actives raise or lower the signal. A digest of the protocol: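 Human umbilical vein endothelial cells (BSK_4H system) dosed with test chemical; Eotaxin-3 (CCL26) measured by ELISA 24 h after dosing. Bidirectional curve fitting relative to DMSO negative control as baseline.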

For experiment [2], the target named is human Peroxisome Proliferator-activated Receptor alpha (PPARa), PPARA (gene 5465) (UniProt Q07869). The experiment is described as follows: ATG_PPARa_TRANS: Attagene TRANS-FACTORIAL HepG2 Assay for human Peroxisome Proliferator-activated Receptor alpha (PPARa) (AID 2283001).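 On AC50: potency for gain of reporter signal over DMSO so agonist or activator.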 In outline:
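Transfected HepG2 cells treated with test chemical for 24 h. RNA isolated, reverse-transcribed with oligo(dT), PCR-amplified, FAM-labelled and HpaI-digested. Fragments sized by capillary electrophoresis; gain-of-signal fit relative to DMSO.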

Experiment [3] addresses human Peroxisome Proliferator-activated Receptor delta (PPARd), PPARD (gene 5467) (UniProt Q03181). The experiment is described as follows: ATG_PPARd_TRANS: Attagene TRANS-FACTORIAL HepG2 Assay for human Peroxisome Proliferator-activated Receptor delta (PPARd) (AID 2283002). In outline: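 Transient HepG2 transfection (multiple GAL4-UAS RTUs, chimeric receptor-Gal4); 24 h dosing; total RNA → oligo(dT) RT → PCR → 6-FAM primer extension → HpaI cut → CE. Positive direction vs DMSO.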

Read-out in experiment [4]: Intercellular Adhesion Molecule 1 (ICAM1), ICAM1 (gene 3383)
The experiment is described as follows: BSK_3C_ICAM1: BioMAP Diversity Plus: 3C Assay for Intercellular Adhesion Molecule 1 (ICAM1) Biomarker Activity (AID 2283003; active means hit-call score of the fitted dose curve at least 0.9, where 1 is the maximum; inactive means score below 0.9). The note with it: primary human endothelial cells (HUVEC); actives raise or lower the signal. In outline: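 ELISA read-out of ICAM-1; HUVEC (primary human), 3C system, 24 h post-dosing; bidirectional fit vs DMSO baseline.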

A short description of experiment [5]: BSK_3C_Proliferation: Cell Proliferation Assessment in the BioMAP Diversity Plus: 3C Assay (AID 2283006; active means hit-call score of the fitted dose curve at least 0.9, where 1 is the maximum; inactive means score below 0.9;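 on AC50: potency may reflect either rise or fall in cell number versus DMSO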). The note with it: primary human endothelial cells (HUVEC). A digest of the protocol:
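HUVEC, sub-confluent; 48 h chemical exposure; 10% TCA fix, 0.1% SRB stain, A560 total protein. Gain or loss of signal fitted both directions vs DMSO control.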

Experiment [6] concerns the target Peroxisome proliferator-activated receptor gamma (Homo sapiens) (UniProt P37231). The experiment is described as follows: ATG_PPARg_TRANS: Attagene TRANS-FACTORIAL HepG2 Assay for human Peroxisome Proliferator-activated Receptor-gamma (PPARg) (AID 2283007). In outline: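 After 24 h of chemical exposure, transfected HepG2 cells carrying PPARγ-Gal4 chimera reporter constructs are lysed for RNA. Reporter transcripts are measured by RT-PCR and capillary electrophoresis with fluorescent labelling, and gain of signal is fitted versus DMSO.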

For experiment [7], the target named is Nuclear receptor subfamily 1 group I member 2 (Homo sapiens) (UniProt O75469). The experiment is described as follows: ATG_PXR_TRANS: Attagene TRANS-FACTORIAL HepG2 Assay for human Pregnane X Receptor (PXR) (AID 2283008). A digest of the protocol: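 HepG2 transfected (FuGene 6) with GAL4-UAS reporter units + PXR-Gal4 chimera; dosed 24 h. Total RNA → oligo(dT) RT → PCR → 6-FAM primer extension → HpaI cut → CE. Gain-of-signal vs DMSO.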
Chain of Nuclear receptor subfamily 1 group I member 2 (Homo sapiens) (O75469 whole entry, looked up, the tested form may be a part): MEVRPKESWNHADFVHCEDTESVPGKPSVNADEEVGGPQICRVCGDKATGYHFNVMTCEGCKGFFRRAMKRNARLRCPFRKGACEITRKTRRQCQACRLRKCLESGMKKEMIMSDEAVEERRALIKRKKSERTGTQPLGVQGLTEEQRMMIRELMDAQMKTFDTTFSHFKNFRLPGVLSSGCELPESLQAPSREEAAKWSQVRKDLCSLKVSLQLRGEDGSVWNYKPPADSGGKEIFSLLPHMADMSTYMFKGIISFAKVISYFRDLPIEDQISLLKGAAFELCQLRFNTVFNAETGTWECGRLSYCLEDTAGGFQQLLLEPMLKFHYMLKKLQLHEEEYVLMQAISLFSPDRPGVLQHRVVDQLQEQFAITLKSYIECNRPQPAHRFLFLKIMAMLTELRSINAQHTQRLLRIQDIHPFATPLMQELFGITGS

In experiment [8] the target is human Retinoic Acid Receptor gamma (RARg), RARG (gene 5916) (UniProt P13631). The experiment is described as follows: ATG_RARg_TRANS: Attagene TRANS-FACTORIAL HepG2 Assay for human Retinoic Acid Receptor gamma (RARg) (AID 2283009). A digest of the protocol:
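Readout: reporter transcript levels via RT-PCR, 6-FAM primer-extension labelling, HpaI digestion and capillary electrophoresis. Cells: HepG2 carrying transfected RARg-GAL4 chimera plus UAS reporter set. Dosing 24 h; DMSO negative control.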

The target in experiment [9] is human Retinoic Acid Receptor beta (RARb), RARB (gene 5915) (UniProt P10826). Put plainly: ATG_RARb_TRANS: Attagene TRANS-FACTORIAL HepG2 Assay for human Retinoic Acid Receptor beta (AID 2283004). In outline:
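Induction of reporter mRNA from a chimeric RARb-Gal4 construct was measured by RT-PCR, FAM labelling, HpaI digestion and capillary electrophoresis. Measurements followed 24 h compound treatment of transiently transfected human HepG2 liver cells, with DMSO as baseline.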

Experiment [10] has as its target Retinoic acid receptor alpha (Homo sapiens) (UniProt P10276). Put plainly: ATG_RARa_TRANS: Attagene TRANS-FACTORIAL HepG2 Assay for human Retinoic Acid Receptor alpha (RARa) (AID 2283005). A digest of the protocol: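 Reporter transcripts, measured by RT-PCR with fluorescent labeling and capillary electrophoresis after 24 h dosing, reflect activity of an exogenous human RARa–GAL4 fusion in transiently transfected HepG2. Fitted for increase relative to DMSO.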

Chain of human Retinoic Acid Receptor gamma (RARg), RARG (gene 5916) (P13631 whole entry, looked up, the tested form may be a part): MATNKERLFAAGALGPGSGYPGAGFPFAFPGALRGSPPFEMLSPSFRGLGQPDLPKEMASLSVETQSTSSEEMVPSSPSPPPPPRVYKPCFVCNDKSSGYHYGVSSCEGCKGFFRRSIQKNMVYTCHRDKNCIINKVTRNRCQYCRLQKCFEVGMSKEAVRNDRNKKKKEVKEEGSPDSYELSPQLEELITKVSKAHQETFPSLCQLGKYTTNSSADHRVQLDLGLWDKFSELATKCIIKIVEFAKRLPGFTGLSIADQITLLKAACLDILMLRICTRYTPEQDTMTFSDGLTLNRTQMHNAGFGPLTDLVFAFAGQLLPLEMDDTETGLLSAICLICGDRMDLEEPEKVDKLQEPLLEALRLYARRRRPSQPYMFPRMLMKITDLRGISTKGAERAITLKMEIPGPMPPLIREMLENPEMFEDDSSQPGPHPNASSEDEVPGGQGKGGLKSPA
Chain of human Peroxisome Proliferator-activated Receptor alpha (PPARa), PPARA (gene 5465) (Q07869 whole entry, looked up, the tested form may be a part): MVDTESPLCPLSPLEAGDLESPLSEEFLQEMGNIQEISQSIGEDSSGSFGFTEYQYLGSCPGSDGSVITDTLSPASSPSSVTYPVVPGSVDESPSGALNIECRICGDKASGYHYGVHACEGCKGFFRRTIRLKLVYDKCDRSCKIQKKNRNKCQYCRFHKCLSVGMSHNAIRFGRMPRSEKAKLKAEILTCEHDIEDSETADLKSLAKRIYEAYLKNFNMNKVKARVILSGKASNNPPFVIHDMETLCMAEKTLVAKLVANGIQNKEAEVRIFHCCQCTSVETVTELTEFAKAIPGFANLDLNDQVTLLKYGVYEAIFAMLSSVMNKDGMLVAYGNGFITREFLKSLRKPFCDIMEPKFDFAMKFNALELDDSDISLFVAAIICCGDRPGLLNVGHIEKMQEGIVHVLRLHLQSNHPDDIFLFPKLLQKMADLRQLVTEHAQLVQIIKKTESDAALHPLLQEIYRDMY
Chain of Retinoic acid receptor alpha (Homo sapiens) (P10276 whole entry, looked up, the tested form may be a part): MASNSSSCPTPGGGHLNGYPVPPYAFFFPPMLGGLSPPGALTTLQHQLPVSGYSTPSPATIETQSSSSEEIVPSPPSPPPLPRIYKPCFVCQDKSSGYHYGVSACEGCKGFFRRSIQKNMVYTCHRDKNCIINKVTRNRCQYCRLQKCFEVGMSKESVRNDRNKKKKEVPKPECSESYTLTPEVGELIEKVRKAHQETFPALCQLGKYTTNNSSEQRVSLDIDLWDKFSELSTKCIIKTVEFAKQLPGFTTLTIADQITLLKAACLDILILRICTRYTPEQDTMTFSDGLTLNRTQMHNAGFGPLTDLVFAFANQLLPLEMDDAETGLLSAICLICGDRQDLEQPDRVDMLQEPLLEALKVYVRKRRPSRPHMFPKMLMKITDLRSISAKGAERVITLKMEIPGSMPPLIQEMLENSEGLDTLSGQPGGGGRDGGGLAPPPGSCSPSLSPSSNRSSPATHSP
Chain of human Peroxisome Proliferator-activated Receptor delta (PPARd), PPARD (gene 5467) (Q03181 whole entry, looked up, the tested form may be a part): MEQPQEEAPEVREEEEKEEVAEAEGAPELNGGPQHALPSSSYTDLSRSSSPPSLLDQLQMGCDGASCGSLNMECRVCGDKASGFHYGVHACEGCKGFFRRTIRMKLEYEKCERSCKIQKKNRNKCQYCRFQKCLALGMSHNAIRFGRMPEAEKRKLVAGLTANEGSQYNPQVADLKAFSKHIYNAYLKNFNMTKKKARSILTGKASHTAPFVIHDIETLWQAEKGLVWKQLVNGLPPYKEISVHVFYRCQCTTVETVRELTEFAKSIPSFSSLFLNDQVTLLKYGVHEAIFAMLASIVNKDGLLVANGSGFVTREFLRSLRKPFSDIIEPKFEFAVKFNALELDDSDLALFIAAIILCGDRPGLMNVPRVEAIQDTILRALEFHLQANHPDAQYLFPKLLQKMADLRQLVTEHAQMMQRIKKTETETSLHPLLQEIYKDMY
Chain of human Retinoic Acid Receptor beta (RARb), RARB (gene 5915) (P10826 whole entry, looked up, the tested form may be a part): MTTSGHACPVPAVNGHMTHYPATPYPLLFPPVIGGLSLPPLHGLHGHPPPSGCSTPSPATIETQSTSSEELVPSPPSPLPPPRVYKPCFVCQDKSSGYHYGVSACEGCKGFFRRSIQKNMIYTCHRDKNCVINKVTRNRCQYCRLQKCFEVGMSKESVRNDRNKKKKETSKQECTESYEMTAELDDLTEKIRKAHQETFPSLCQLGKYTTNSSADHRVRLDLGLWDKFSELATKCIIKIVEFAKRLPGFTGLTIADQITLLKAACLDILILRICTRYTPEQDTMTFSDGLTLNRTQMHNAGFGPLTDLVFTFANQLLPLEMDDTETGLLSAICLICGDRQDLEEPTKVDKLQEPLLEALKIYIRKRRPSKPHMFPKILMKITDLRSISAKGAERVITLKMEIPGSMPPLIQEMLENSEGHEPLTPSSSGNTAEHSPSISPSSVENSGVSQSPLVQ
Chain of Peroxisome proliferator-activated receptor gamma (Homo sapiens) (P37231 whole entry, looked up, the tested form may be a part): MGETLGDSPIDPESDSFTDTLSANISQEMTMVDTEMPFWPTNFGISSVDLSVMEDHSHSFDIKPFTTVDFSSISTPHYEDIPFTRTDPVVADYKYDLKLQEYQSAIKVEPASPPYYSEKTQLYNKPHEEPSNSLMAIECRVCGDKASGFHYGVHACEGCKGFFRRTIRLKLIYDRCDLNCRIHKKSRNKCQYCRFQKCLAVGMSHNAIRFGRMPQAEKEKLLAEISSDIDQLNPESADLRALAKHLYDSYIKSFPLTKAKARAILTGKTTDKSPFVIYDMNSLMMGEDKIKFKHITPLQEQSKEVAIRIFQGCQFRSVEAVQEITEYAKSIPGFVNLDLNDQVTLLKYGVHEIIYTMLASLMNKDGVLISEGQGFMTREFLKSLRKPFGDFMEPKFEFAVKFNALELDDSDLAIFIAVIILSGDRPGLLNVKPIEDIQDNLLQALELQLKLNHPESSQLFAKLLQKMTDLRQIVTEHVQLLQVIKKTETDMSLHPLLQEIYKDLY

As for `Oc1ccccc1Cc1ccccc1O`, the outcome in experiment [1], in experiment [2], in [3], in experiment [4], in [7] and in experiment [8] was inactive. In addition, the concentration at half-maximal activity (AC50) in experiment [5] was 7.87 µM (active) and 20 µM (active); in [6], 61.1 µM (active).
Turning to `c1ccc(Nc2cccc3ccccc23)cc1`, the AC50 is 32.8 µM (active) and 18 µM (active) in experiment [1]; 9.04 µM (active) in experiment [2]; 32.6 µM (active) in [4]; 27 µM (active) and 30.4 µM (active) in experiment [5]; 18.3 µM (active) in experiment [6]; 12.6 µM (active) in experiment [7]. Also, the outcome in experiment [4] and in experiment [9] was inactive.
For `CC(c1cc(C(C)(C)C)cc(C(C)(C)C)c1O)c1cc(C(C)(C)C)cc(C(C)(C)C)c1O`, the AC50 in experiment [1] was 1.65 µM (active); in experiment [5] it was 5.09 µM (active); in experiment [7] it was 0.0816 µM (active). In addition, the call in [2], in experiment [3], in [4], in experiment [9] and in experiment [10] was inactive.
For the compound `CCC1(C)C(=O)N(Cl)C(=O)N1Cl` (stereo not drawn), the outcome in experiment [1], in [2], in experiment [3], in experiment [4], in experiment [5] and in experiment [6] was inactive. Moreover, the outcome in [7] was inactive.
Regarding `CCCCCCCCCCCC(C)=O`, the AC50 in [1] is 30.1 µM (active); in experiment [4], 32.5 µM (active); in [5], 20 µM (active); in experiment [6], 51 µM (active). Besides, the result in experiment [2], in experiment [9], in [10], in experiment [7] and in experiment [8] was inactive.
On to `C=CC(=O)NC(C)(C)C`, for which the outcome in experiment [1], in experiment [2], in experiment [4] and in [5] was inactive.
For `CCCCCCOC(=O)CCCCC(=O)OCCCCCC`, the outcome in experiment [1], in experiment [2], in [4], in [9], in experiment [10] and in experiment [5] was inactive. Also, the compound was called inactive in [6], in experiment [7] and in experiment [8].
Turning to `C=CC(=O)NCOCCCC`, the outcome in [1], in experiment [2], in experiment [3], in [4], in experiment [5] and in experiment [7] was inactive. In experiment [6], the concentration at half-maximal activity (AC50) is 34.2 µM (active).
In the case of `Nc1cccc(N)n1`, the result in [1], in experiment [2], in [3], in [4], in experiment [9] and in experiment [5] was inactive. Moreover, the compound was classed as inactive in experiment [6] and in experiment [7].
